Measurements as given in the supplement of paper PMC10849652.
The full data set covers some 8,800 targets. This sample favours those with a hit. About 0.5% of all pairs of compound and target were hits.

These targets were tested with Cc1ncc(-c2ccnc(Nc3ccc(S(C)(=O)=O)cc3)n2)n1C(C)C (assay: log2 fold change, soluble protein after heating vs DMSO (PISA); higher = thermal stabilisation; K562 lysate, 10 uM; active = over 0.2 and 3.5 SD of the protein, either way, in both replicates (recomputed)).
How it was run: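 Following dounce homogenisation of K562 pellets in PBS pH 7.4 with 1 mM MgCl2, crude extract at 1 mg/mL protein was incubated for 30 min with 10 μM compound. Aliquots were then heated for 3 min over 48°C-58°C and pooled, NP-40 was added to 0.5% at 4°C, and soluble protein was recovered as the supernatant at 21,000xg for 90 min. Channel-sum-equalised TMTpro 16plex LC-MS/MS quantified this protein. Each value, from duplicates, is a log-two fold change in thermal stability relative to solvent controls.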

UniProt Q96Q15, sequence (Q96Q15 whole entry, looked up): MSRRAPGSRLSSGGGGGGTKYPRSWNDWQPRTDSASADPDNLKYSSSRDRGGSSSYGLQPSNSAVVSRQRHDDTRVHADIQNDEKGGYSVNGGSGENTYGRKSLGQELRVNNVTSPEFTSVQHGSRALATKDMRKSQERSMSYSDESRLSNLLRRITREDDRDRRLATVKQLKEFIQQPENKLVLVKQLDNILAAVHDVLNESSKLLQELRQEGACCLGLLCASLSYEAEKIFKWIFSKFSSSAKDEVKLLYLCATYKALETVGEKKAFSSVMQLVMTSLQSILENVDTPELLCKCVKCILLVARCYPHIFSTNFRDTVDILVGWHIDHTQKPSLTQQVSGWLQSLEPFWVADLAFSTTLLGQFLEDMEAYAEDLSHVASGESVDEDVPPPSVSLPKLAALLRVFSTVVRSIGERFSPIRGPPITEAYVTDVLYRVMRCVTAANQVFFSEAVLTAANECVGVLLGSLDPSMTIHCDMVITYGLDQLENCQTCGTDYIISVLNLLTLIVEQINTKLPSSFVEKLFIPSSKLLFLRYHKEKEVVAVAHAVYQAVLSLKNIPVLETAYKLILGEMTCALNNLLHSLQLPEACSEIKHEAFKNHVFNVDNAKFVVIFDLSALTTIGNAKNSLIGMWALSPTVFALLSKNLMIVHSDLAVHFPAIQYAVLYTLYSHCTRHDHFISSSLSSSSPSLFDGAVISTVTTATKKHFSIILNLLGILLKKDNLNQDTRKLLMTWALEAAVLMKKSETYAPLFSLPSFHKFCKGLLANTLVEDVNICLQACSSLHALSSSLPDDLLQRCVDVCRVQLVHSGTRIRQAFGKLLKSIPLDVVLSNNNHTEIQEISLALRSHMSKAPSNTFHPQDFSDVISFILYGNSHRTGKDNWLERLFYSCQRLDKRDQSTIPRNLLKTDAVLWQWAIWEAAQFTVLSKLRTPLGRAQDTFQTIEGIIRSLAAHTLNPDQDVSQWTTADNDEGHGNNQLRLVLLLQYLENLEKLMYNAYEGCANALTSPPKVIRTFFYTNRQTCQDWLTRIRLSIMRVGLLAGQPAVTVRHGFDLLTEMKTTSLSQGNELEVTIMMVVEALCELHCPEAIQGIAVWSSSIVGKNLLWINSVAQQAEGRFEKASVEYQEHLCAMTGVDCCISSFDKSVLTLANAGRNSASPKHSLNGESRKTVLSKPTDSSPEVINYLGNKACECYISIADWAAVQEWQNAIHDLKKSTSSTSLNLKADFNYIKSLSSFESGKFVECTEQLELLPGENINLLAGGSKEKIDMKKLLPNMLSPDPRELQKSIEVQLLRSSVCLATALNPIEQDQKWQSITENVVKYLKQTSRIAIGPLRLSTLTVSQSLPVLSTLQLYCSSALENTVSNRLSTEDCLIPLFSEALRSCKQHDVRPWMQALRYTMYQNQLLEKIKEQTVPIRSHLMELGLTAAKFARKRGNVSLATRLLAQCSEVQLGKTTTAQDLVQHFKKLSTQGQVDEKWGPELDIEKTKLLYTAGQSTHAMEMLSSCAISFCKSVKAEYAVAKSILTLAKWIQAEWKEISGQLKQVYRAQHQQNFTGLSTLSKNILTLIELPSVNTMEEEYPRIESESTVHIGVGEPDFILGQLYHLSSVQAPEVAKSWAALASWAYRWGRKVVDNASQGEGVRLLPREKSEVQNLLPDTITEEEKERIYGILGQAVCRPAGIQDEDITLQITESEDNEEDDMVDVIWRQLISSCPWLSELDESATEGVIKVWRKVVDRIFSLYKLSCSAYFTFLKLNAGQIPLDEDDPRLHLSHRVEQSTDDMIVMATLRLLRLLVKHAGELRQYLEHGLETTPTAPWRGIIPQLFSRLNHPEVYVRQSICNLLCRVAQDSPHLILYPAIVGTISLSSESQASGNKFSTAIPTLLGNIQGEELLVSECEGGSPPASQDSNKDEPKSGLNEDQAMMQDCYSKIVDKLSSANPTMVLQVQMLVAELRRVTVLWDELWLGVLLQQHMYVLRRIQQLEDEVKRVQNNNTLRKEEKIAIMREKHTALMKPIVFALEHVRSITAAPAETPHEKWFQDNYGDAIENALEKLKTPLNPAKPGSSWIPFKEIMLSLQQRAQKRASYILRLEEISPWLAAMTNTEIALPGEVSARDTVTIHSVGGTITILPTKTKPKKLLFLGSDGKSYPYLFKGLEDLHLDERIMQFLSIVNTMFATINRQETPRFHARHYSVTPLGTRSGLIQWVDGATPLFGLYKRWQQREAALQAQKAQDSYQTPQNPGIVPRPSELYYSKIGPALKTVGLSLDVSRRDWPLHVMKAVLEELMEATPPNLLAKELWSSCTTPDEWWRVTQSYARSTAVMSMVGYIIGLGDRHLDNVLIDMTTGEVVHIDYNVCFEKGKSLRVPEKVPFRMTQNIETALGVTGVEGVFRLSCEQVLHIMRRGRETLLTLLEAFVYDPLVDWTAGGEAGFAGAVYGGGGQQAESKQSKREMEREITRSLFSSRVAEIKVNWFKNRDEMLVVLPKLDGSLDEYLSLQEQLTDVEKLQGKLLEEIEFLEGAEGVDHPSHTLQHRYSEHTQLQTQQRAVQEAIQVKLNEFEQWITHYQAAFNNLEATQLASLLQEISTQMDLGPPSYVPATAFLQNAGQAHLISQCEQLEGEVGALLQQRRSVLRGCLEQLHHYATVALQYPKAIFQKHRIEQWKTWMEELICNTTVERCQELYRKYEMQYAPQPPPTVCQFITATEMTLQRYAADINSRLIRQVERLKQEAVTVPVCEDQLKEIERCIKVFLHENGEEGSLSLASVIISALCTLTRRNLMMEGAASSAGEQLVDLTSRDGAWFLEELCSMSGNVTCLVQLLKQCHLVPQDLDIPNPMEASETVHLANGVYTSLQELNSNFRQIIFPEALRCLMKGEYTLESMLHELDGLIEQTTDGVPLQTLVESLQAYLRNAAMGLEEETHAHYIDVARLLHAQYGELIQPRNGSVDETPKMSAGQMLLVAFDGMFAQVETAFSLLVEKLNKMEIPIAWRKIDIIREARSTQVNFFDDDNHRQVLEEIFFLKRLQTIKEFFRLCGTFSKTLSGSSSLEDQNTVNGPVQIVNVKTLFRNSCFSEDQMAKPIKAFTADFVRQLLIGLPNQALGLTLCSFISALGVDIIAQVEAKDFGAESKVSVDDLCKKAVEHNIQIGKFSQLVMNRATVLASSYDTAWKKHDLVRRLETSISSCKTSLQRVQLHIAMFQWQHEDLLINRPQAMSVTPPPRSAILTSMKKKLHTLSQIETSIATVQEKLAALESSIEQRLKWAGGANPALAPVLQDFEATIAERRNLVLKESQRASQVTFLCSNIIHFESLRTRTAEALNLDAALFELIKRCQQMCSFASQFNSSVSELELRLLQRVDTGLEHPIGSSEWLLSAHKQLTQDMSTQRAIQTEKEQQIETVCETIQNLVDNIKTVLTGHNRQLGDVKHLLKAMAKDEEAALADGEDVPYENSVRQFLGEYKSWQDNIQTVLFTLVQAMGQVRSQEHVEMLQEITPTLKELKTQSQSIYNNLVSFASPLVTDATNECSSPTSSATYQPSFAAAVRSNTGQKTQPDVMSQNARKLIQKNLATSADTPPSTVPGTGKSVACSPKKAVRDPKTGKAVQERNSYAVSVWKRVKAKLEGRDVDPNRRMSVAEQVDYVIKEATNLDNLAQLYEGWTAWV
UniProt Q9UMZ2, sequence (Q9UMZ2 whole entry, looked up): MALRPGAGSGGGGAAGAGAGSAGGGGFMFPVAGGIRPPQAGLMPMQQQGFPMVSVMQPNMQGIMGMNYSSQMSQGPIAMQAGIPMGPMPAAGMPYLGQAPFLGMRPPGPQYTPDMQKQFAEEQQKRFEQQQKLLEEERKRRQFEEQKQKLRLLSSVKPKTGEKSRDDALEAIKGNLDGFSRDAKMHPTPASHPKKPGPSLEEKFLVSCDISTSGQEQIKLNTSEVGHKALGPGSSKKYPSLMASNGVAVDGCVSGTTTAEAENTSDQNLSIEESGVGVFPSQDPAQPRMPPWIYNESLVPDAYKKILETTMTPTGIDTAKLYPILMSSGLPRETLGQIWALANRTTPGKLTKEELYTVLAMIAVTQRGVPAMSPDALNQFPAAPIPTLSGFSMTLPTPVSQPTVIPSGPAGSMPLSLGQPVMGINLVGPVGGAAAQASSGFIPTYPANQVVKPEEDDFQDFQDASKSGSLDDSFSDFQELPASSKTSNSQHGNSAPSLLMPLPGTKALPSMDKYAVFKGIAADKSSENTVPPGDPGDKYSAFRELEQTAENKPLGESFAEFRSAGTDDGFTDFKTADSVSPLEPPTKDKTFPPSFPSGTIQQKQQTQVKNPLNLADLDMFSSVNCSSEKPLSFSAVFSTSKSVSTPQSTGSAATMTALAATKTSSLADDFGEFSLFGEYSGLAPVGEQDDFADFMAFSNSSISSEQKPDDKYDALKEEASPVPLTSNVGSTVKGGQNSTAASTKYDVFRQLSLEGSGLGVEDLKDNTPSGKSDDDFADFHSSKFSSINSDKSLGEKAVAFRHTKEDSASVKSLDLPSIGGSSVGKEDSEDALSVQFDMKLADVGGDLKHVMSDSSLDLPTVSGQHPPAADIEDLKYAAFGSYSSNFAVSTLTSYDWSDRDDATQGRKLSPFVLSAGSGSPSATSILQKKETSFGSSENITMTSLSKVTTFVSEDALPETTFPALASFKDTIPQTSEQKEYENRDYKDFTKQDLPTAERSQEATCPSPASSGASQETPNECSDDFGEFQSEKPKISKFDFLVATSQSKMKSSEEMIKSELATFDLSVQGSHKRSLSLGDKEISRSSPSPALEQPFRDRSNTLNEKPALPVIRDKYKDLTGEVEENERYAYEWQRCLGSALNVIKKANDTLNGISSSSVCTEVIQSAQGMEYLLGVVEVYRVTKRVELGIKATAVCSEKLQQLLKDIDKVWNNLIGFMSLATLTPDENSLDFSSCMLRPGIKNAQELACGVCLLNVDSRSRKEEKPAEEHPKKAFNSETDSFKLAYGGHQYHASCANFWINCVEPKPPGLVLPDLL
UniProt Q9UJC5, sequence (Q9UJC5 whole entry, looked up): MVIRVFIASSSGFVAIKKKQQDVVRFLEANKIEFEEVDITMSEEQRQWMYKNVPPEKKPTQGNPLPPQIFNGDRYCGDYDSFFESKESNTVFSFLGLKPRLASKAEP

log2 fold change, inactive:
SPNS1 (UniProt Q9H2V7) -0.017, SRM (UniProt P19623) 0.009, STOML2 (UniProt Q9UJZ1) 0.017, SFN (UniProt P31947) -0.007, SMC1B isoform 3 (UniProt Q8NDV3) 0.023, STK24 (UniProt B4DR80) 0.086, STAU1 (UniProt O95793) -0.002, SPATS2 (UniProt Q86XZ4) 0.074, SMC4 (UniProt Q9NTJ3) 0.016, STK38 (UniProt Q15208) 0.078, SMG6 (UniProt Q86US8) 0.079, SMARCA4 (UniProt P51532) -0.019, SSBP3 (UniProt Q9BWW4) 0.014, STAT2 (UniProt P52630) -0.086, STUB1 (UniProt Q9UNE7) 0.027, SHKBP1 (UniProt Q8TBC3) -0.072, SSB (UniProt P05455) 0.006, SMG7 (UniProt Q92540) -0.058, SMG1 (UniProt Q96Q15) 0.038, SRRT (UniProt Q9BXP5) -0.005, SHC1 isoform 6 (UniProt P29353) -0.02, SH3BGRL2 (UniProt Q9UJC5) -0.019, SP1 (UniProt P08047) 0.117, SHCBP1 (UniProt Q8NEM2) -0.043, SH3BP5L (UniProt Q7L8J4) 0.04, SYNRG (UniProt Q9UMZ2) 0.036, STK26 (UniProt Q9P289) 0.044, SMC2 (UniProt O95347) 0.007, SLC11A2 isoform 3 (UniProt P49281) 0.03, SYF2 (UniProt O95926) 0.005, SMC6 (UniProt Q96SB8) -0.019, SLC29A2 (UniProt Q14542) 0.058, SNAP23 (UniProt O00161) -0.013
